# Bioassay records: PubChem BioAssay, National Center for Advancing Translational Sciences (NCATS)
# Compounds with a hit are over-represented: about 6% of the library has one in this group of screens.
# D1 agonist: activates the human D1 dopamine receptor; HEK293 T-REx D1 cells, calcium flux, agonist mode; activation, % at 2 µM; AID 504660; hit rate 1% among 360,000; in the data active = activation above about 30%; note: 0% is about no effect
# Target sequence (P21728 whole entry, looked up): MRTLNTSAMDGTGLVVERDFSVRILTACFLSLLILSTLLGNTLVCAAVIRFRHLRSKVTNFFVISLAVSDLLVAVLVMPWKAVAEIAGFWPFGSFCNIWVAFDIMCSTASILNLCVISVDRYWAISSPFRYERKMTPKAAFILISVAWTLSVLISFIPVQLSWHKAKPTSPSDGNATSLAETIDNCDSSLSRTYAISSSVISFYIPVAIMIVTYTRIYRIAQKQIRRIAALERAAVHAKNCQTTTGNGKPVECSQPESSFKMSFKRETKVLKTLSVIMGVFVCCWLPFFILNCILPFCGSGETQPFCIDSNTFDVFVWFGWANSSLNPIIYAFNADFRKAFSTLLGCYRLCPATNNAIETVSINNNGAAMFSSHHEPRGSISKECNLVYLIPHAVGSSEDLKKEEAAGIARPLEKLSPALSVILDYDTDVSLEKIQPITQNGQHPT
#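 Inducible HEK293 T-REx D1 cells, force-coupled to calcium signalling, were plated at 4000 cells/well with tetracycline and held overnight at 30 C. After no-wash calcium dye loading, compound-evoked calcium rise over 180 s flagged agonists.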
# D1 antag: human D1 dopamine receptor antagonism; P21728; HEK293 TREx D1 cells, calcium flux, dopamine EC80; active compounds read low; activity change, negative = inhibition, % at 10 µM; hit rate 3.2% among 360,000; AID 504652; in the data active = activity change below about -30%; note: % is set by controls: 0 for no effect and ±100 for the full control effect
#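 After overnight tetracycline induction at 30 C, force-coupled D1 HEK293 cells took up a no-wash calcium dye at room temperature. Compounds were added and monitored 180 s, and the response to EC80 dopamine was then recorded.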
# DRD3 agonist: D3 dopamine receptor (human) agonism; AID 652048; hit rate 0.58% among 410,000; D3R DiscoveRx beta-arrestin cells, luminescence, 90 min; max activation, %; P35462; in the data active = max activation above about 30%; note: 0% is about no effect
#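 Agonist mode: compounds and dopamine controls were applied to plated cells for 90 min at 37 degrees C after an overnight attachment at 1500 cells/well. Luminescent read-out followed 30 - 60 minutes at room temperature with DiscoveRx detection reagent.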
# D1 potentiator: potentiators of human D1 dopamine receptor; P21728; HEK293 TREx D1 cells, calcium flux, dopamine EC20 potentiation; potentiation, % at 10 µM; hit rate 0.036% among 360,000; in the data active = potentiation above about 30%; note: 0% is about no effect
# DRD3 antagonist: blocks the human D3 dopamine receptor | P35462 | D3R cells, DiscoveRx beta-arrestin luminescence, antagonist mode; active compounds read low | max response, negative = inhibition, % | hit rate 2.5% among 360,000 | AID 652054; in the data active = max response below about -50%; inconclusive = no clear call, values can overlap the other calls; note: % is set by controls: 0 for no effect and ±100 for the full control effect
#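 Cells plated overnight at 1500 cells/well, then exposed to library compounds with dopamine controls for 90 minutes at 37 degrees C. DiscoveRx reagent added for 30–60 minutes at room temperature; luminescence read, quantitative HTS format.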
# Starred values were filed as active, the others as inactive; u = inconclusive; x = no result shown.
SMILES,D1 agonist,D1 antag,DRD3 agonist,D1 potentiator,DRD3 antagonist
CC1(C)CC(=O)C(N=Nc2ccc(Br)cc2)=C(O)C1,2,-25,2,3,-10
CC(=O)c1cccc(OCCN2C(=O)NC(C)(C)C2=O)c1,0,-30*,7,1,14
O=C(c1cn(-c2ccccc2)nc1-c1cccs1)N1CCN(c2ccccc2)CC1,5,10,31*,-3,23
Cc1ccc(C(=O)Nc2c(C)nc3ccccn3c2=O)cc1,-1,-6,-15,1,x
COC(=O)c1cccnc1-n1c(=O)c2cccnc2n(CC(=O)Nc2cccc(C)c2)c1=O,9,2,-10,0,x
CNCCC=C1c2ccccc2C=Cc2ccccc21,x,x,-81,x,-77*
CC1CCN(Cc2c(O)ccc3c(=O)c(-c4cccc(Cl)c4)c(C(F)(F)F)oc23)CC1,0,0,1,-3,x
O=C(C[n+]1cccc(CNC(=O)c2ccc(OC(F)F)cc2)c1)Nc1cccc(C(F)(F)F)c1,-1,-15,-3,-8,-51*
CN(C)C(=O)c1cn(-c2ccccc2)nc1-c1cc2ccccc2o1,3,-5,18,0,-16
COCCCNCCCCOc1c(Cl)cc(C)cc1Br,7,8,-10,-11,-77*
CCCOc1ccccc1-n1sc2c(c1=S)-c1cc(OC)cc3c1N(C(=O)C3=O)C2(C)C,5,-3,-12,6,-57*
CN[C@@H](CO)C(=O)NC[C@H]1O[C@@H](n2cnc3c(=O)[nH]c(N)nc32)[C@H](O)[C@@H]1O,x,x,10,x,3
Cc1ncc(C[n+]2csc(CCOP(=O)(O)O)c2C)c(N)n1,x,x,-9,x,x
Cc1ccccc1OCC(O)CN1CCN(C)CC1 (stereo not drawn),1,-10,-1,-2,16
Cc1ccc(N2C(=O)N(CC(=O)Nc3ccc(F)c(F)c3)C(=O)C2C)cc1 (stereo not drawn),4,-4,14,-6,4
CCOc1ccc(S(=O)(=O)Nc2cccc(C(=O)NCC(c3ccco3)N(C)C)c2)cc1 (stereo not drawn),19,-19,-33,-5,-56*
CCN(CC)S(=O)(=O)c1cc([N+](=O)[O-])ccc1NNC(=O)Nc1ccc(F)cc1,15,-16,-1,-6,-72*
COc1ccc(CSc2nc(C)cc(=O)[nH]2)cc1Br,4,-3,-11,-2,-84*
COc1cccc(/C=C/c2onc(C)c2S(=O)(=O)N2CCC(C(=O)N3CCCCC3)CC2)c1,6,1,-1,-6,x
CC(Nc1cc(N2CCNCC2)ccc1[N+](=O)[O-])c1ccccc1 (stereo not drawn),42*,3,-10,-2,-7
CCCCCc1c(C)nc(N2CCc3ccccc3C2)[nH]c1=O,4,0,-5,-1,-12
CCCNS(=O)(=O)c1cc2c3c(c1)CCN3C(=O)CC2,1,10,-1,-8,-22
CCc1ccc(-c2cc(C)no2)cc1S(=O)(=O)N1CCCN(Cc2ccc(F)cc2)C1,7,-31*,-9,-4,-17
CCc1ccccc1NC(=O)C(CCSC)NS(=O)(=O)c1ccc2c(c1)oc(=O)n2C (stereo not drawn),-2,-7,-5,2,x
CCOC(=O)C1=CCC(c2ccccc2C(F)(F)F)N(S(=O)(=O)c2ccc(C)cc2)C1 (stereo not drawn),x,x,-15,x,-9
SMILES,D1 agonist,D1 antag,DRD3 agonist,D1 potentiator,DRD3 antagonist
Nc1nc(Cl)nc2c1ncn2[C@H]1C[C@H](O)[C@@H](CO)O1,0,16,14,-3,-80*
COc1ccc(OC)c(-c2cc(C(=O)Nc3c(C)nn(Cc4ccccc4C)c3C)no2)c1,2,5,33*,0,21
CSc1ccc(Cl)c(C(=O)Nc2ccc(OCC(N)=O)cc2)c1,2,12,-7,3,-18
COc1cccc(C(c2nnnn2C2CCCC2)N2CCN(C/C=C/c3ccccc3)CC2)c1OC (stereo not drawn),x,x,-22,x,-96*
COc1ccc(S(=O)(=O)N2CCN(Cc3cc(OC)c(O)c(OC)c3)CC2)cc1,1,11,5,-2,7
COc1ccc(OC)c(Nc2ncnc3c2cnn3-c2cccc(C)c2)c1,-2,-40*,-6,-9,24
O=S(=O)(c1ccc2c(c1)OCCO2)N1CCC(n2nnc3cc(F)ccc32)CC1,5,-4,-4,-7,0
O=C(NCc1ccncc1)C1CCN(S(=O)(=O)c2cccc(C(F)(F)F)c2)CC1,1,1,2,-5,-9
COc1ccc(OC2C(=O)N(Cc3ccc(F)cc3)C2c2cc(OC)c(OC)c(OC)c2)cc1 (stereo not drawn),8,-6,-1,5,-12
Cn1cc(CN2CCC(CO)(CCCc3ccccc3)CC2)c(-c2ccccc2)n1,47*,-2,-3,-5,13
CN(C)CCNc1nc2c(c(=O)[nH]c(=O)n2C)n1CCCc1ccccc1,2,11,5,0,-76*
Cc1ccc(C2C=C(c3ccccc3OC(F)F)Nc3ncnn32)cc1 (stereo not drawn),2,10,0,8,6
Cc1ccc(-c2c(C#N)c(N)nc3c2CCCC3)o1,39*,24,0,0,16
COc1cc(CN2C(=O)C(Cc3ccccc3)ON=C2c2ncccc2C)cc(OC)c1 (stereo not drawn),x,x,-1,x,10
Cc1ccc(-n2c(C3CC3c3ccc(Cl)cc3)n[nH]c2=S)cc1 (stereo not drawn),1,-6,2,-2,-61*
COc1ccc(Cl)cc1C(=O)NCC(c1ccco1)N1CCCC1 (stereo not drawn),3,12,-56,-7,-81*
CCc1cccc(NC(=O)CCN2C(=O)c3ccccc3Sc3ncccc32)c1,4,5,4,3,x
COc1cccc(OC(=O)CSc2nnc(-c3cccs3)o2)c1,2,-17,-4,3,x
CCOC(=O)c1sc(NC(=O)c2c(C)nn(Cc3ccccc3)c2C)cc1C,3,-45*,5,-19,22
CCOc1cccc(C(=O)Nc2c(C(=O)c3ccc(OC)cc3)oc3ccccc23)c1,22,3,33*,0,x
CCOc1ccccc1NC(=O)COC(=O)/C=C/c1ccc(OC)c(OC)c1,6,-38*,-4,-4,2
CO[C@H]1C[C@@H]2CC[C@@H](C)[C@@](O)(O2)C(=O)C(=O)N2CCCC[C@H]2C(=O)O[C@H]([C@H](C)C[C@@H]2CC[C@@H](O)[C@H](OC)C2)CC(=O)[C@H](C)C=C(C)[C@@H](O)[C@@H](OC)C(=O)[C@H](C)C[C@H](C)C=CC=CC=C1C,1,-10,x,4,x
CCOc1ccc(CN2CCC(Cc3ccccc3)CC2)cc1,6,-31*,-21,-2,u
